ChEMBL document CHEMBL3988442, “University of Dundee, Small-Polar-MMV Screening Library” (2021)
Among all 48,000 compounds or so, about 13,000 (27%) showed an effect of 50% or more. This is one part of the list.

tested on: Wolbachia pipientis; assay: Anti-Wolbachia Cell-Based Screen; format: functional; design: scale not given: in the data most compounds retested in dose-response had high values; details: 5 µM

First: CN(C)C(CNCc1nc(-c2ccsc2)no1)c1ccsc1 (configuration not stated)
Second: COc1ccc(F)cc1S(=O)(=O)NCC(c1cccn1C)N(C)C (configuration not stated)
The “Percent Effect” value of the first is higher: 7.6% for the first, -20.36% for the second.

Compared with `CC(SCc1ccc(Br)c2cccnc12)C(N)=O` (configuration not stated), `O=C(NCc1ncc[nH]1)c1c(F)cccc1I` is lower in “Percent Effect” value: -7.187% for the first, -7.586% for the second.

Going from `CCNC(=O)c1ccc(N2CCCC(c3nccn3C(C)C)C2)nc1` (configuration not stated) to `Cc1ccccc1N1CCN(C(=O)CC(C)C)CC1`, the “Percent Effect” value falls from -0.11% to -38.06%.

First: Cn1cc(Cl)c(CN2CCn3nc(C(=O)N4CCCC4)cc3C2)n1
Second: CN1CCN(Cc2cn3c(n2)CN(C(=O)c2ccco2)CC3)CC1
The “Percent Effect” value of the first is higher: -5.174% for the first, -12.05% for the second.

Compared with `COCCN(Cc1ccccn1)C(=O)C1CCCCCN1C` (configuration not stated), `COCCN1CC[C@@H]2OC[C@H](C(=O)N(C)Cc3ccccn3)C[C@@H]2C1` is higher in “Percent Effect” value: -8.345% for the first, 115.4% for the second.

First: COCCN1CCC(C(=O)N(C)Cc2cccc(Cl)c2)C1 (configuration not stated)
Second: COCCC(=O)N1CC[C@@H](N2CCN(C)CC2)[C@@H]1Cc1ccccc1
The “Percent Effect” value of the first is lower: -62.62% for the first, -8.117% for the second.

Compared with `CN(Cc1ccccn1)C(=O)[C@H]1CO[C@H]2CCN(CC3CC3)C[C@H]2C1.O=C(O)C(F)(F)F.O=C(O)C(F)(F)F`, `CN(Cc1ccccn1)C(=O)c1nn(C)c2c1CCN(CC1CC1)C2.O=C(O)C(F)(F)F.O=C(O)C(F)(F)F.O=C(O)C(F)(F)F` is lower in “Percent Effect” value: 99.36% for the first, -10.9% for the second.

Compared with `CN(Cc1ccco1)C[C@H]1OC[C@@H]2CCN(Cc3ccccn3)C[C@@H]21.O=C(O)C(F)(F)F.O=C(O)C(F)(F)F.O=C(O)C(F)(F)F`, `CN1CCN(CC2CC2)C(=O)C12CCN(C(=O)CC(F)(F)F)CC2.O=C(O)C(F)(F)F` is higher in “Percent Effect” value: 0.7755% for the first, 112.7% for the second.

Going from `CC(C)c1nc(CN2CCC(CO)CC2)cs1` to `COCCCC1(CO)CCCN(Cc2nccs2)C1` (configuration not stated), the “Percent Effect” value rises from -12.85% to 3.777%.

First: COCc1ncn2c1CN(C(=O)c1ccc[nH]1)CC2
Second: COCc1ncn2c1CN(C(=O)c1ccco1)CC2
The “Percent Effect” value of the first is lower: 111% for the first, 113.2% for the second.

Going from `O=C(c1ccco1)N1CCCn2cnc(COCC3CC3)c2C1` to `O=C(c1ccc[nH]1)N1CCCn2cnc(COCC3CC3)c2C1`, the “Percent Effect” value falls from -7.899% to -13.58%.

Going from `O=C(c1ccc2[nH]ccc2c1)N1CCn2cnc(COCC3CC3)c2C1` to `CC1COc2ccccc2N1C(=O)c1ccnc(-n2cncn2)c1` (configuration not stated), the “Percent Effect” value falls from -3.31% to -16.23%.

Going from `CC(C)(C)c1coc([C@@H]2COCCN2Cc2c[nH]cn2)n1` to `CCOCCN1CCN(Cc2nnc(-c3occc3C)o2)CC1CC` (configuration not stated), the “Percent Effect” value rises from -1.373% to 4.766%.

Going from `CN(C)C(=O)CNC(=O)Nc1cccc(Cl)c1SC(F)F` to `CCN(C(=O)c1ccccc1I)C1CC(=O)NC1=O` (configuration not stated), the “Percent Effect” value rises from -14% to 4.049%.

Going from `Cc1ccccc1N1CCCN(C(=O)CC2CN(C(C)C)CCO2)CC1` (configuration not stated) to `CC(C)N1CCOC(CC(=O)N2CCCN(c3ccc(F)cc3)CC2)C1` (configuration not stated), the “Percent Effect” value falls from 116.5% to 103.5%.

First: CSCC(=O)N1CCCN(c2ccccc2C)CC1
Second: CSCCC(=O)N1CCCN(c2ccccc2C)CC1
The “Percent Effect” value of the first is higher: 124.1% for the first, -1.705% for the second.

Compared with `N#Cc1ccc(N2CCCN(C(=O)CC3CCCO3)CC2)cc1` (configuration not stated), `CSCC(=O)N1CCCN(c2ccncc2C)CC1` is lower in “Percent Effect” value: 5.693% for the first, -12.26% for the second.

Compared with `COC(=O)CC1CN(Cc2ccn(-c3ccc(F)cc3)n2)CCO1` (configuration not stated), `Cc1ccsc1[C@@H]1CCN(C(=O)CCOc2ccccc2)C[C@H]1O` is higher in “Percent Effect” value: -16.13% for the first, -3.102% for the second.

Going from `Cc1ccccc1N1CCCN(C(=O)CN2C(=O)OC[C@@H]2C(C)C)CC1` to `O=C(CO)N1CC[C@@H](N2CCN(c3ccccc3F)CC2)[C@H](O)C1`, the “Percent Effect” value falls from 17.78% to 5.557%.

First: NC(=O)c1cncc(-n2ccc(-c3cnccn3)n2)c1
Second: COc1ccc(S(=O)(=O)Nc2cccnc2-n2cncn2)cc1C
The “Percent Effect” value of the first is lower: -26.19% for the first, -1.49% for the second.

First: CC(C#N)(NC(=O)COc1ccccc1Br)C1CC1 (configuration not stated)
Second: COCC(=O)N1C[C@@H](O)[C@H](N2CCN(c3ccccc3)CC2)C1
The “Percent Effect” value of the first is lower: 18.27% for the first, 143.5% for the second.

Compared with `CN1CCN(CC2CC2)C(=O)C12CCN(C(=O)c1cnccn1)CC2`, `CN1CCN(CC2CC2)C(=O)C12CCN(C(=O)c1ccnnc1)CC2.O=C(O)C(F)(F)F` is higher in “Percent Effect” value: -10.28% for the first, -9.864% for the second.

First: O=C(CC(F)(F)F)N1CCC2(CCCN(c3nncs3)C2)C1 (configuration not stated)
Second: Cc1ccc(N2CCCC3(CCN(C(=O)CC(F)(F)F)C3)C2)nn1 (configuration not stated)
The “Percent Effect” value of the first is lower: -11.31% for the first, -9.607% for the second.

Compared with `CN1CCN(C)C2(CCN(C(=O)CC(F)(F)F)CC2)C1=O`, `CCN1CCN(C)C2(CCN(C(=O)CC(F)(F)F)CC2)C1=O` is higher in “Percent Effect” value: 104% for the first, 118.4% for the second.

Going from `CC/C=C(/C)C(=O)N1CSCC1C(=O)NC1=NCCS1` (configuration not stated) to `CNc1ncc(CN(C)C(=O)[C@@]23CNC[C@@H]2CN(C(=O)C2CC2)C3)cn1`, the “Percent Effect” value falls from -1.356% to -3.257%.

First: COc1ccc(S(=O)(=O)NCCn2cnc(C)cc2=O)cc1C
Second: COc1ccc(F)cc1S(=O)(=O)NCCn1cnc(C)cc1=O
The “Percent Effect” value of the first is higher: 93.11% for the first, 77.48% for the second.

Compared with `COc1ncc(NS(=O)(=O)c2ccc(OC)c(C)c2)c(OC)n1`, `COc1ccc(F)cc1S(=O)(=O)NCC(O)c1sccc1C` (configuration not stated) is higher in “Percent Effect” value: -43.62% for the first, 28.76% for the second.

Going from `COc1cc(NCCNC(=O)c2cc[nH]c2C)cc(OC)c1` to `COCCC(=O)N1CC2(CCN(c3ccccc3)C2)C1`, the “Percent Effect” value falls from -11.29% to -36.12%.

Going from `CSCCC(=O)N1CC[C@@H](N2CCN(c3ccccc3F)CC2)[C@H](O)C1` to `COCCC(=O)N1C[C@@H](O)[C@H](N2CCN(c3ccccc3)CC2)C1`, the “Percent Effect” value rises from -0.8189% to 133.4%.

Compared with `CN1CCN([C@@H]2CN(C(=O)CCOc3ccccc3)C[C@H]2O)CC1`, `CCOCC(=O)N1C[C@@H](O)[C@H](N2CCN(c3ccccc3)CC2)C1` is higher in “Percent Effect” value: 98.51% for the first, 110.9% for the second.

Compared with `CC(C)=CCN1CCN(CCCOc2ccccc2)[C@H]2CS(=O)(=O)C[C@H]21`, `N#Cc1ccnc(N2CCN(CC(O)c3ccccc3Cl)CC2)c1` (configuration not stated) is higher in “Percent Effect” value: -8.839% for the first, -8.703% for the second.
